High-throughput results deposited in PubChem by National Center for Advancing Translational Sciences (NCATS).
Hits are enriched below; roughly 12% of the tested compounds scored in any of these assays.
PI5P4K alpha inh = qHTS for Inhibitors of phosphatidylinositol 5-phosphate 4-kinase (PI5P4K). Phosphatidylinositol 5-phosphate 4-kinase type-2 alpha (Homo sapiens), P48426. PI5P4Kalpha enzyme, ADP-Glo luminescence, 60 min; active compounds read low. max response, %. hit rate 1.2% among 330,000; active = max response of -50% or lower; inconclusive = between -30% and -50%; inactive = -30% or higher; note: value at the top dose of about 77 µM; % is set by controls: 0 for no effect and ±100 for the full control effect
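Quantitative HTS of the MLSMR library against PI5P4Kalpha with substrate. ATP added last at 5 microM final; room temperature, 60 minutes. Remaining ATP depleted, ADP converted and read as luminescence.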
HP1b chromo inh = HTS for Inhibitors of HP1-beta Chromodomain Interactions with Methylated Histone Tails | Chromobox protein homolog 1 (Homo sapiens), P83916 | AlphaScreen HP1-beta / biotin-H3K9me3 peptide binding | Potency, µM (titrated, usually from 114 µM), for the others: at the top dose activity change, negative = inhibition, hits mostly inhibitors | hit rate 0.56% among 390,000 | AID 540317, 2011; note: potency is the fitted concentration of half-maximal effect; nearly all actives have a fitted effect of over 70% in size
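AlphaScreen: HP1-beta (50 nM) preformed 30 min with biotin-H3(1-18)K9me3 peptide (50 nM) in PBS pH 7.4, 0.01% Tween-20. Compound added for 30 min at RT, then streptavidin donor/nickel chelate acceptor beads (10 ug/mL) for 30 min.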
JMJD2A Tudor = qHTS Assay for Inhibitors of JMJD2A-Tudor Domain; Lysine-specific demethylase 4A (Homo sapiens), O75164; AlphaScreen JMJD2A-Tudor / H3K4me3 peptide binding; Potency, µM (highest dose often 114 µM), for the others: at the top dose activity change, negative = inhibition, most hits filed as inhibitors; hit rate 4.4% among 390,000; AID 504339, 2011; note: potency is the fitted concentration of half-maximal effect; % is set by controls: 0 for no effect and ±100 for the full control effect; nearly all actives have a fitted effect of over 50% in size
G9a block = qHTS Assay for Inhibitors of Histone Lysine Methyltransferase G9a. Histone-lysine N-methyltransferase EHMT2 (Homo sapiens), Q96KQ7. G9a H3K9 monomethylation, AlphaScreen, 2 h. Potency, µM (doses to about 102 µM), without a hit: at the highest dose activity, negative = inhibition, hits mostly inhibitors. hit rate 8.8% among 350,000. AID 504332, 2011; note: potency is the fitted concentration of half-maximal effect; % is set by controls: 0 for no effect and ±100 for the full control effect; nearly all actives have a fitted effect of over 75% in size
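Chemiluminescent proximity detection of H3K9 monomethylation, read after 10 min bead incubation in the dark. Reaction: 20 nM G9a, 500 nM biotin-H3K9 peptide, 20 uM SAM cofactor, 2 h, room temperature, following 15 min enzyme-compound preincubation.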
PLK1 PBD block = qHTS for Inhibitors of PLK1-PDB (polo-like kinase 1 - polo-box domain): Primary Screen; Serine/threonine-protein kinase PLK1 (Homo sapiens), P53350; Plk1 PBD binding of FITC phosphopeptide, fluorescence polarization; Potency, µM, inactives show max response, negative = inhibition, usual class: inhibitors; hit rate 2.8% among 360,000; AID 720504, 2013; note: potency is the fitted concentration of half-maximal effect; series mostly up to about 57 µM; % is set by controls: 0 for no effect and ±100 for the full control effect; nearly all actives have a fitted effect of over 65% in size
Target sequence (P53350 whole entry, looked up, the tested form may be a part): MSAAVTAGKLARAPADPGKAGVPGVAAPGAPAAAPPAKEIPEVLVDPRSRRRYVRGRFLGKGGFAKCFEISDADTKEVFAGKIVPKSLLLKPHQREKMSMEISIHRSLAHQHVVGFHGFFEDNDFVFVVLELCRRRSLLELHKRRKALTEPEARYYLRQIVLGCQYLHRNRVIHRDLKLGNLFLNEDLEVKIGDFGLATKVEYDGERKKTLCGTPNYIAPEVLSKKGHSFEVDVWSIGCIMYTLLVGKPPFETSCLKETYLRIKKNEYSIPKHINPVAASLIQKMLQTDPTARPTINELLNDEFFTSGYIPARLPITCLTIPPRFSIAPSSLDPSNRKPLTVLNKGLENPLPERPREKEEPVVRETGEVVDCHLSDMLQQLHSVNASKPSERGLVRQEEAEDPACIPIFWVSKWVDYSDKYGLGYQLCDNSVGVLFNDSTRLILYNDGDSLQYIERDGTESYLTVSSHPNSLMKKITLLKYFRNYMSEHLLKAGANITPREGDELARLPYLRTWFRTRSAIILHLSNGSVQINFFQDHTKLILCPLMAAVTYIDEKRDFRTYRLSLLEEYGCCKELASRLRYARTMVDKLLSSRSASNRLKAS
BAZ2B inh = qHTS Assay for Inhibitors of BAZ2B; Bromodomain adjacent to zinc finger domain protein 2B (Homo sapiens), Q9UIF8; AlphaScreen BAZ2B-H3K14Ac peptide displacement; Potency, µM (top dose mostly 114 µM), for the others: at the highest dose activity change, negative = inhibition, hits mostly inhibitors; hit rate 4.4% among 360,000; note: potency is the fitted concentration of half-maximal effect; % is set by controls: 0 for no effect and ±100 for the full control effect; nearly all actives have a fitted effect of over 60% in size
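Inhibition is scored as reduced AlphaScreen emission. The BAZ2B/b-H3(5-23)K14Ac complex (50 nM each) in PBS pH 7.4, 0.01% Tween-20 meets compound (up to 110 uM) for 30 min at RT before bead addition.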
Active calls of the source: *; ? = inconclusive; / = no result shown; [ ] = another dose, or the depositor's remark. Unless noted, calls come from the whole dose curve; as a rule, active = well fitted curve in the direction sought with a large enough effect; inconclusive = small, poorly fitted or top-dose-only effect, or another doubt; inactive = no such curve, though single readings can be large; an effect the other way counts as inactive or inconclusive.

SMILES	PI5P4K alpha inh	HP1b chromo inh	JMJD2A Tudor	G9a block	PLK1 PBD block	BAZ2B inh
COc1ccc2oc(C(=O)OCC(=O)N3CCN(S(=O)(=O)c4ccccc4)CC3)c(C)c2c1	-15	20%	-18%	50µM*	-3%	7%
O=C(Nc1ccccc1)C1CCN(S(=O)(=O)c2cccs2)CC1	8	32%	4%	-3%[59 µM]	5%	-1%
CNC[C@H](CC1CCCCC1)NC[C@H](Cc1ccccc1)NCCC12CC3CC(CC(C3)C1)C2	-10	20%	-36%	45µM*	-5%	?
Cc1cc(-c2n[nH]c(=S)n2/N=C/C=C/c2ccco2)n[nH]1	?	4%	2.8µM*	2.5µM*	-27%	50µM*
NS(=O)(=O)c1ccc(CCNC(=O)CCCCCNc2nc(=S)[nH]c3ccccc23)cc1	/	/	/	50µM*	/	1%
Fc1ccc(-c2ccc3c(c2)C2CC3CCN2)cc1 (configuration not stated)	0	25%	-10%	/	-4%	/
COCCn1cnc2c1c(=O)[nH]c(=O)n2Cc1ccccc1	-6	47%	5%	17%	2%	1%
Cc1sc(NC(=O)CCl)c(C(=O)c2ccccc2)c1C	/	?	20µM*	?	27µM*	?
Clc1ccc(Cl)c(OCCCCN2CCCCC2)c1	3	?	32µM*	8.9µM*	-1%	?
Fc1ccc(-[n+]2nc(Nc3ccccc3)sc2-c2cccc(Cl)c2Cl)cc1	-27	17%	?	/	?	-36%
Fc1ccc(C2=CC(c3ccc(Br)o3)n3ncnc3N2)cc1 (configuration not stated)	?	-7%	32µM*	8.9µM*	11µM*	-15%
COc1ccccc1NC(=O)Cn1c(=O)n(CCCCCC(=O)NCc2ccccc2)c(=O)c2sccc21	/	21%	-9%	5%[59 µM]	/	-2%
Clc1cccc(OCCN2CCN(CCOc3cccc(Cl)c3)CC2)c1	31	-6%	?	?	2%	?
CC(=O)Oc1ccc(N(C(C)=O)S(=O)(=O)c2ccccc2)c2ccccc12	3	/	/	/	-2%	/
COc1ccc(-n2c(=S)[nH]c3ccccc32)cc1	-20	3%	40µM*	3.5µM*	?	?
Cc1ccccc1-c1nccc(NCc2cccs2)n1	/	/	/	-3%[0.501 µM]	/	/
CCc1nnc(NC(=O)C2CCN(C(=O)c3ccco3)CC2)s1	-25	-3%	-13%	?	-12%	-11%
CCN(CC)CCOC(=O)c1ccc(NC(=O)CCCN2C(=O)/C(=C/c3cccs3)SC2=S)cc1	6	?	40µM*	/	14%	16%
COCCSc1nc2c(c(=O)[nH]c(=O)n2C)n1CCCc1ccccc1	-22	-24%	-16%	/	21µM*	5%
CCc1c(C)[nH]n(-c2nc(-c3ccccc3)cs2)c1=O	-6	0%	-18%[11.4 µM]	50µM*	-14%	-3%
CCN(C(=O)COC(=O)c1cc(-c2ccc(C)o2)nc2ccccc12)C1CCS(=O)(=O)C1 (configuration not stated)	?	5%	89µM*	2µM*	-12%	-2%
O=C(OCc1cn([C@H]2C[C@H](c3ccc(Cl)cc3)N(C(=O)c3cccs3)C[C@@H]2O)nn1)c1ccccc1	-2	/	/	/	1%	/
Cc1ccc(NC(=O)N2CC3CCCN3c3ccccc32)cc1Cl (configuration not stated)	/	?	40µM*	8.9µM*	/	28µM*
CCOC(=O)c1c(C)[nH]c(CCC(=O)Nc2cc(Cl)ccc2OC)c1C	/	14%[57 µM]	-15%	-37%[59 µM]	/	-11%
CC(C)NC(=O)C1CCN(Cc2cccc(Oc3ccccc3)c2)CC1	-1	?	22µM*	/	-5%	?
SMILES	PI5P4K alpha inh	HP1b chromo inh	JMJD2A Tudor	G9a block	PLK1 PBD block	BAZ2B inh
COc1cc2c(cc1OC)C(COc1cc(C)cc(C)c1)N(C(=O)COc1ccccc1)CC2 (configuration not stated)	/	9%	-33%	?	/	-29%
COc1ccc(NC(=O)c2ccccc2SC)cc1OC	0	23%	-11%	?	-6%	4%
CCCCNC(=O)c1ccc2nc(CC)c(N(C)Cc3cccs3)n2c1	?	/	/	/	-4%	/
CN(C(=S)Nc1ccc(Oc2ccccc2)cc1)c1ccc(O)cc1	0	18µM*	56µM*	1.3µM*	-17%	?
COc1cc(NS(=O)(=O)c2ccc(C)cc2)c2c(c1N)C(=O)c1ccccc1C2=O	-12	/	/	/	-10%	/
O=S(=O)(CCN1CCN(C(c2ccccc2)c2ccccc2)CC1)C(F)(F)F	/	-10%	-16%	3.5µM*	15µM*	/
O=C(CCNS(=O)(=O)c1ccccc1)OCC(=O)c1ccc[nH]1	?	20%	-6%	50µM*	0%	7%
COc1cc(/C=C2\C(=N)N3N=C(C(C)C)SC3=NC2=O)ccc1OCCOc1ccc(NC(C)=O)cc1	-5	61%	-13%	?	?	-15%
Cc1ccc(S(=O)(=O)NC(=O)c2cc(C)n(CCCn3ccnc3)c2C)cc1	-4	36%	56µM*	?	-5%	32µM*
O=C(O)c1cccc(-c2cccc(-c3nn4c(=O)cc(N5CCNCC5)nc4s3)c2)c1	/	/	-26%	/	/	/
O=C(CCl)Nc1ccc(N=Nc2ccccc2)cc1	16	1%	?	?	-5%	40µM*
CN1C(=O)/C(=C2\SC(N3CCCCCC3)=NC2=O)c2ccccc21	2	?	40µM*	40µM*	-11%	?
CN(C)c1ccc(C(=O)OCc2ccccc2)cc1	12	44%	-6%[11.4 µM]	3%	-12%	47%
Cc1ccc(O)c(C2=NNC(c3ccc(Cl)cc3)C2)c1 (configuration not stated)	5	33%	-34%	/	-9%	?
Cc1nccn1CC(O)COc1ccccc1 (configuration not stated)	-1	17%	-4%	6%[59 µM]	0%	4%
Cc1cccc(C(=O)Nc2cc3c(cc2N2CCCCC2)n(C)c(=O)n3C)c1	/	15%	-22%	-42%[59 µM]	/	50µM*
COc1ccc(NCC(=O)N/N=C/c2c(C)nn(Cc3ccccc3)c2Cl)cc1	-5	-28%	?	?	-6%	45µM*
COc1ccccc1-c1cnc(C(O)c2ccc(C)cc2)[nH]1 (configuration not stated)	1	/	/	/	4%	/
CN1CCN(C(c2ccccc2)c2sc3nc(-c4ccco4)nn3c2O)CC1 (configuration not stated)	/	29%	-12%	-26%[59 µM]	/	-9%
CCC(=O)N1CCc2cc(CNS(=O)(=O)c3ccc(C(C)C)cc3)ccc21	/	46%	-11%	-1%[59 µM]	/	-3%
